Data: the supplement of paper PMC11732987, “Enantioselective OTUD7B fragment discovery through chemoproteomics screening and high-throughput optimisation” (Communications Chemistry, 2025)

molecular target: T1, USP38 (UniProt Q8NB14); test: log2 ratio of Biotin-Ahx-Ub-VS probe labelling (compound/DMSO); higher = less target engagement, active = hit call of the paper (q ≤ 0.05, log2 ratio ≤ -1); conditions: compound concentration: 50uM; treatment time: 3 h
T1 sequence (whole entry): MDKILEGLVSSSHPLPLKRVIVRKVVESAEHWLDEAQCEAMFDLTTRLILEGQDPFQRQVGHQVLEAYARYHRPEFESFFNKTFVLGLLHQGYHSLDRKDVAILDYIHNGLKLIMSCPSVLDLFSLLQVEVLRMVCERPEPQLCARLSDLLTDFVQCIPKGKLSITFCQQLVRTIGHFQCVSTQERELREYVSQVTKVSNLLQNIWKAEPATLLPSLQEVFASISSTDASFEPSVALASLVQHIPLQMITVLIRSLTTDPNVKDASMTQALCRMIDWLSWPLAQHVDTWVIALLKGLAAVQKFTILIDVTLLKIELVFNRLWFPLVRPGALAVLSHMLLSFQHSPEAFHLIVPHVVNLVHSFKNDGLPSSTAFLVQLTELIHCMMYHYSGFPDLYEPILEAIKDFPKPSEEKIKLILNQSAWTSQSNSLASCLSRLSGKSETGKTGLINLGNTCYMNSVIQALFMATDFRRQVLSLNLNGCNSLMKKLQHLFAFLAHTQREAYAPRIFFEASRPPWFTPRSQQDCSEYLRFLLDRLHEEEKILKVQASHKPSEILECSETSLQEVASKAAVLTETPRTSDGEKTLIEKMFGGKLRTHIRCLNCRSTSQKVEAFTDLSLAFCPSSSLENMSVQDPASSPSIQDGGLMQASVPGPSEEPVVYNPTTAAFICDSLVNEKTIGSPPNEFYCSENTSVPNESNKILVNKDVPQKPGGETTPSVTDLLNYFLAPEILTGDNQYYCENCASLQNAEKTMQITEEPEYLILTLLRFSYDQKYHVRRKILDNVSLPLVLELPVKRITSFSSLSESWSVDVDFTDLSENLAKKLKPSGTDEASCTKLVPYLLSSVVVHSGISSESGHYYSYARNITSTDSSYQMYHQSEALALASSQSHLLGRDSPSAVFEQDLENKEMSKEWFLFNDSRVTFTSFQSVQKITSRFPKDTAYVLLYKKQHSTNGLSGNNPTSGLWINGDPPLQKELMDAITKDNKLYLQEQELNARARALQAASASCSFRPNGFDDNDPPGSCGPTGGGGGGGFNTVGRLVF
Description: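 Round 2 competitive ABPP in HEK293T lysate. Compounds were tested at 50 and 200 µM for 3 h, followed by Biotin-Ahx-Ub-VS enrichment and diaPASEF LC-MS/MS. Values are the average log2 ratio (compound/DMSO) from an unpaired t-test (n=3 treated, n=26 DMSO).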

log2 ratio of Biotin-Ahx-Ub-VS probe labelling, inactive:
O=C(CCl)NC1CCOc2ccccc21 (configuration not stated) 0.0839, Cl.Cn1ncc2c1CCCC2NC(=O)CCl (configuration not stated) 0.328, COc1cccc(CN(C)C(=O)CCl)c1 0.0582, Cl.O=C(CCl)N1CCc2ncncc2C1 -0.214, CN1c2ccccc2C(NC(=O)CCl)CS1(=O)=O (configuration not stated) -0.19, CCC1c2ccsc2CCN1C(=O)CCl (configuration not stated) 0.124

same assay, conditions: compound concentration: 200uM; treatment time: 3 h

log2 ratio of Biotin-Ahx-Ub-VS probe labelling, inactive:
O=C(CCl)NC1CCOc2ccccc21 (configuration not stated) -0.0989, Cl.Cn1ncc2c1CCCC2NC(=O)CCl (configuration not stated) -0.153, COc1cccc(CN(C)C(=O)CCl)c1 -0.322, Cl.O=C(CCl)N1CCc2ncncc2C1 -0.296, CN1c2ccccc2C(NC(=O)CCl)CS1(=O)=O (configuration not stated) -0.231, CCC1c2ccsc2CCN1C(=O)CCl (configuration not stated) -0.277
